Results from PubChem BioAssay AID1347165 (National Center for Advancing Translational Sciences (NCATS), 2019).
Hit rate of the full screen: of about 220,000 compounds, about 5,700 (2.6%) were called active. Roughly 18% stayed inconclusive and do not appear here. Calls follow the shape of the dose curve; as a rule, active = well fitted inhibition curve with a large enough effect; inconclusive = small, poorly fitted or top-dose-only effect; inactive = no such curve, though single readings can be large or run the other way. Shown is part of a subset that was picked to be rich in actives.

biological target: Lysine-specific demethylase 5B (Homo sapiens) (UniProt Q9UGL1); experiment: Primary screen for KDM5B Histone Demethylases FDH-coupled qHTS; details: FDH-coupled NADH fluorescence (FDH is formaldehyde dehydrogenase); series mostly up to 57.7 µM; activity change, negative = inhibition: at the top concentration; also: nearly all actives have a fitted effect of over 70% in size; as to activity change, negative = inhibition: 0% is about no effect
Summary of the method: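 Coupled FDH/NAD⁺ fluorescence readout. KDM5BΔAP 200 nM final; compound titration, 10 min RT preincubation; substrate mix 12.5 µM H3K4me3, 25 µM 2-OG, 50 µM Fe(II), 100 µM ascorbate, 0.25 mM NAD⁺, 0.25 U/mL FDH; ΔRFU over 30 min.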
Potency is read from the fitted curve at half-maximal effect.

Sequence of Lysine-specific demethylase 5B (Homo sapiens) (Q9UGL1 whole entry, looked up): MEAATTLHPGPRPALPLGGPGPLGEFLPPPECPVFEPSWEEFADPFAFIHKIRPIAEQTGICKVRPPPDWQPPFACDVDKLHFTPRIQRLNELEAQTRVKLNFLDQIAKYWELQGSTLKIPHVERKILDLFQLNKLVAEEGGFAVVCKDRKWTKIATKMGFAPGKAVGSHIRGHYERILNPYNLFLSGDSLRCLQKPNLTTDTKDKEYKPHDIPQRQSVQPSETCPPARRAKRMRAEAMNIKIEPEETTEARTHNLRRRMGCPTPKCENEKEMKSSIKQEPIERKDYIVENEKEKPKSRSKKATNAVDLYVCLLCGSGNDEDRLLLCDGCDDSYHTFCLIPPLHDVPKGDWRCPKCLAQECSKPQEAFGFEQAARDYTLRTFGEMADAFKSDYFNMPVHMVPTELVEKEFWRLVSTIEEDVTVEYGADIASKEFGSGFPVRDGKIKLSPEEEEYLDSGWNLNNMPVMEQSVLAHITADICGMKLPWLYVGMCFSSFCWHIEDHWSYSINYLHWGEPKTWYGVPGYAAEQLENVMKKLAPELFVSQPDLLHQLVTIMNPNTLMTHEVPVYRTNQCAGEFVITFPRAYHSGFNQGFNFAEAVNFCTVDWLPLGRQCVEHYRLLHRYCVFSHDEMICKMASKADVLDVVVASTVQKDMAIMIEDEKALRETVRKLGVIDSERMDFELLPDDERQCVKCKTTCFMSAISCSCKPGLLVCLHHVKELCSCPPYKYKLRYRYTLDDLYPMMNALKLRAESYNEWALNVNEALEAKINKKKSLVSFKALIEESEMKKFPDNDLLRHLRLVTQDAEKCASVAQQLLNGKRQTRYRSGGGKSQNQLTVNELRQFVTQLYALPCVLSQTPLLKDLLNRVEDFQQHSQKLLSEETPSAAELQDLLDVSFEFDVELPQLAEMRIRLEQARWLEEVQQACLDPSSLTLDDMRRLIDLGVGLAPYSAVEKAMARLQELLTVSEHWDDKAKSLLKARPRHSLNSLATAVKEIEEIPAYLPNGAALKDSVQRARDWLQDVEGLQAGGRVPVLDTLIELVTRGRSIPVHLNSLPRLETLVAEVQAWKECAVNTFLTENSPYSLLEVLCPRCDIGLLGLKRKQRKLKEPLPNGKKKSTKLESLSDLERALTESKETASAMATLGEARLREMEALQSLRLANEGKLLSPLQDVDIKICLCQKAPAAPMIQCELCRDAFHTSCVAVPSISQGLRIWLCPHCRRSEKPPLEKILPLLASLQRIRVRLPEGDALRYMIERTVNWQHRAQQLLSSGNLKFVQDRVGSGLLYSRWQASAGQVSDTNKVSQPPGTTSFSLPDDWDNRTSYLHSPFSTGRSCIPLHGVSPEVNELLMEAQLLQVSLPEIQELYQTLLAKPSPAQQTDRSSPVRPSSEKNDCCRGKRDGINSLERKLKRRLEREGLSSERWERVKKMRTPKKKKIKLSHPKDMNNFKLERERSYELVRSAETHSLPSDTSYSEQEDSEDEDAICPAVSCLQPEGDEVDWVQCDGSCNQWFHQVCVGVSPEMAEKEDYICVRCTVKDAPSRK

Activity change, negative = inhibition, inactive:
COc1cc2c(C(=O)N(C)c3cc(Cl)ccc3OC)cn(C)c(=O)c2cc1OC 35.9%, Cn1cc(-c2ccccc2)cc1C(=O)NCc1ccc(N2CCOCC2)cc1 -31.6%, NC(=O)CN1CCC(NC(=O)c2cccc(F)c2)CC1 8.54%, O=C(c1nc(-c2cccnc2)c2cnccn12)N1CCN(c2ncccn2)CC1 -2790%, CC(C)(C)c1ccc(C(=O)NN=C2CCCCC2)cc1 27.1%, COc1ccc(C(=O)N[C@H](C(=O)NCc2ccccc2)C(C)C)cc1 10%, CC1CCCC(NC(=O)c2ccccc2)C1C (stereo unspecified) 18.6%, COc1ccc(-c2nc(CN3CCCC3c3nnc4ccccn34)co2)cc1 (stereo unspecified) 14.3%, Cc1cccc(C(=O)N2CCN(S(=O)(=O)N3CCCCC3)CC2)c1 32.8%, COc1cccc(C(=O)Oc2ccc(C)cc2C(=O)/C=C/c2ccc(F)cc2)c1 -3.94%, O=C(Cc1cccn1-c1ccccc1)N1CCOCC1 -6.08%, CC(C)NC(=O)NCC1Cn2cccc2C(=O)N1Cc1ccccc1 (stereo unspecified) -21.5%, Cn1cc(CN2C[C@@H](CO)[C@H](C(=O)NC3CC3)C2)cn1 -2.64%, Cn1c(=O)[nH]c(=O)c2c1ncn2CC(O)c1ccccc1 (stereo unspecified) 6.84%, CN1C[C@]2(C=C3CCCCC3n3c(=O)n(-c4ccccc4)c(=O)n32)N=C1NC(=O)c1ccccc1 (stereo partly specified) 14%, O=C(NCCc1nc2ccccc2[nH]1)c1ccc(N2CCCN(Cc3ccccc3)C2=O)cc1 2.86%, CCCCCC1CC(COc2ccccc2)OC1=O (stereo unspecified) 26.8%, O=C(NCc1ccccn1)C1c2ccccc2C(=O)N(C2CCCC2)C12CCCC2 (stereo unspecified) 22.4%, Cc1nc2ccc(C(=O)NCCCOCC3CC3)cc2nc1C 3.23%, Cc1ccc2c(COC(=O)COc3ccc(C)c(C)c3)cc(=O)oc2c1 9.56%, COc1ccc2nc(NC(=O)Nc3ccc(C)cc3)sc2c1 6.82%, O=C(CCOc1ccc(Cl)cc1)N1CCC(c2nnc3n2CCC3)CC1 -10.3%, CC(=O)N1CCN(c2ccc3nnc(-c4ccc(C)cn4)n3n2)CC1 -29.3% [at 86.2 µM], O=C(CSc1ncc(CO)n1Cc1ccc(F)cc1)NCc1ccc2c(c1)OCO2 13.1%, Cc1ccc(C(=O)c2ccccc2C(=O)OCc2c(Cl)cccc2Cl)cc1 -9.31%, COc1ccc(-c2ocnc2C(=O)Nc2cccc(Cl)c2)cc1 10.2%, Cc1ccc(C(=O)N2CCC3(CC2)NC(=O)N(Cc2ccc(F)cc2)C3=O)cc1 1.93%, CC(OC(=O)CCCc1c[nH]c2ccccc12)C(=O)NC(N)=O (stereo unspecified) -1.4%, COc1cccc(Cn2c(SCc3ccc(C(=O)N4CCCCC4)cc3)nc3ccncc32)c1 -2.19%, Cc1cc2oc(=O)cc(CN3CCN(CCc4ccncc4)CC3)c2cc1C -2.75%, O=C(c1cc(-c2ccccc2)n[nH]1)N1CCN(c2ncccn2)CC1 -21.9%, CCCC(=O)Nc1ccc(-c2csc(NC)n2)cc1 -0.547%, CC(=O)Nc1cccc(-c2n[nH]c3c2CC(=O)N(Cc2ccccc2F)C3)c1 19% [at 86.2 µM], COc1ccc2c(=O)c(Oc3cccc(C)c3)c(C(F)(F)F)oc2c1 -8.82%, O=C(O)C(c1c[nH]c2ccc(Cl)cc12)N1CCCN(c2ccc(C(F)(F)F)cn2)CC1 (stereo unspecified) -6.83%, COCCN1C(=O)c2cccn2CC1CNC(=O)c1ccccc1F (stereo unspecified) -17.1%, COCc1nnc(NC(=O)C2c3ccccc3C(=O)N(C3CCCC3)C23CCCC3)s1 (stereo unspecified) -17.5%, CC(NC(=O)CNC(=O)c1ccc(N2CCCC2=O)cc1)c1ccccc1Br (stereo unspecified) -11.8%, Cc1ccc(CNC(=O)[C@H](C)NC(=O)[C@@H]2Cc3ccccc3CN2)cc1 5.1%, COC(=O)CNC(=O)c1nc(-c2ccc([S+](C)(=O)[O-])cc2)c2ccccn12 5230% [at 115 µM], CCCCc1nc(SCC(=O)Nc2nnc(C(C)C)s2)n[nH]1 -21.5%, Cc1ccncc1C(=O)N1CCC(Cn2c(C)cnc2-c2cccnc2)CC1 -18.9%, Cc1ccc(OCc2nc3ccc(F)cc3[nH]2)cc1 15.2%, O=S(=O)(NCCc1csc2nc(-c3ccccc3)nn12)c1cc(Cl)ccc1Cl 5.42%, CN(Cc1nnc(-c2ccc(Br)s2)o1)C1CCCC1 -4.13%, CCN(CC)Cc1cnc2c(C(=O)NCc3ccsc3)cnn2c1 -24.5%, CCCCS(=O)CC(O)CCl (stereo unspecified) 20%, CN(Cc1nccn1C)C(=O)c1cc(CN2CCC(Cc3ccccc3)CC2)on1 -7.68%, Cc1cnc(CCNC(=O)c2ccco2)n1C1CCC1 -24%, CCOc1cc(C)c(Cl)cc1S(=O)(=O)N1CCCCC1C (stereo unspecified) -1.68%, N#CCCC(C#N)Cn1nc(-c2ccccc2)c2ccccc2c1=O (stereo unspecified) 4.44%, COCc1cc(=O)n(CC(=O)NCc2ccc(C)cc2)c(N2CCOCC2)n1 -28%, O=C1CC(c2noc(-c3ccc(F)c(Cl)c3)n2)CN1c1ccc(F)cc1 (stereo unspecified) -32.5%, CN(c1ccccc1)c1cc(=O)c2ccnc(-c3ccc(CO)cc3)c2o1 -32.9% [at 86.2 µM]

Potency, active:
COc1cc(NC(=O)c2cc3c(N4CCSCC4)nc(C)cn3n2)cc(OC)c1 31.6 µM, COCCNC(=O)Cc1c[nH]c2ncc(-c3cccnc3OC)cc12 31.6 µM, O=C(NCc1ccccn1)c1ccc2nccn2c1 31.6 µM, COc1ccc(CNC(=O)c2cc3n(n2)CC(c2ccc4c(c2)OCO4)OC3)c(OC)c1 (stereo unspecified) 31.6 µM, CCOC(=O)C1CCN(C(=O)c2ccc(-c3ccc(N4CCCCCC4)nc3)cc2)CC1 15.8 µM, O=C(NCc1nnc2cc(-c3nc(C4CC4)no3)ccn12)c1ccc(F)cc1Cl 28.2 µM, COc1ccc(Nc2cc3c(nc2-c2ccccc2)nc(C(=O)NCCN(C)C)n3C)cn1 31.6 µM, CCOc1nccnc1NC1CCN(C(=O)c2cccnc2)CC1 28.2 µM, CNc1ccc(OC2CCN(C(=O)NCCc3ccccc3)CC2)nc1 28.2 µM, O=C(c1nc(-c2ccsc2)c2cnccn12)N1CCCC1 35.5 µM, Cc1noc(-c2cccn3c(CNC(=O)c4ccco4)nnc23)n1 28.2 µM, CN(C)C[C@@H]1CN(C)C[C@H]1NC(=O)c1cc2ccccc2[nH]1 25.1 µM, COc1nccnc1NC1CCN(C(=O)CCc2c(C)noc2C)CC1 31.6 µM, O=C(NCc1ccccc1C(F)(F)F)c1cc2n(n1)CC(c1ccc3c(c1)OCO3)OC2 (stereo unspecified) 31.6 µM, Clc1ccccc1C1(c2ccnc(NCCn3cccn3)n2)CCNCC1 28.2 µM, Cc1nn2c(c1-c1ccccc1N1CCCC1)N(C(=O)c1ccn(C)n1)CCC2 7.94 µM, COc1ccc2[nH]c(C(=O)N[C@@H]3CN(S(C)(=O)=O)C[C@H]3CN(C)C)cc2c1 28.2 µM
